90 compounds from PubChem BioAssay AID1476 (National Center for Advancing Translational Sciences (NCATS), 2009) can be followed below.

Molecules are shown by their SMILES. The whole screen tested about 200,000 compounds, of which about 4,500 (2.2%) were called active. Another 12% or so got no clear call; they are omitted. What follows is part of a selection rich in actives, with near analogues and random picks from the rest. Values without a mark were called inactive. The call rests on the fitted dose curve; in most records, active means well fitted inhibition curve with a large enough effect; inconclusive means small, poorly fitted or top-dose-only effect, or effect the other way; inactive means flat fitted curve, though single readings scatter.
Potency means the concentration at half of the fitted maximal effect.

Sequence of Cruzipain (Trypanosoma cruzi) (P25779 123-467 limits assumed): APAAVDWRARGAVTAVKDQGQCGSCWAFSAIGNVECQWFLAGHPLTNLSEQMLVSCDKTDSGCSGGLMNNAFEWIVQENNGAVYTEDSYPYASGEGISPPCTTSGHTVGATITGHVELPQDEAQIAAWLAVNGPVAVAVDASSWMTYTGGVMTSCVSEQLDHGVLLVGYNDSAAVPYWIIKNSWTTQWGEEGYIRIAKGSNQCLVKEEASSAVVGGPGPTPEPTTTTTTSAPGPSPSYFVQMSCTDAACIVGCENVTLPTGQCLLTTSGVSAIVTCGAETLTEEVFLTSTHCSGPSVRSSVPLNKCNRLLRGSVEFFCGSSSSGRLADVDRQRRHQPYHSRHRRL

This experiment addresses Cruzipain (Trypanosoma cruzi) (UniProt P25779). The experiment in a line: qHTS Assay for Promiscuous and Specific Inhibitors of Cruzain (without detergent). Further: nearly all actives have a fitted effect of over 40% in size.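 On max response, negative = inhibition: plate controls were enzyme without inhibitor for no effect and buffer without enzyme for full effect.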 The following applies: purified cruzain, Z-FR-AMC fluorescence, no detergent. An outline of the steps:
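Purified cruzain at 1.5 nM, pre-incubated 15 min with compound at room temperature in 100 mM sodium acetate pH 5.5, 5 mM DTT, 0.00005% Triton X-100. Reaction started with 2 uM Z-FR-AMC; AMC fluorescence increase over 60 s gives rate.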
For the compound `CC(C)(C)C1C/C(=C/c2ccco2)C(=O)/C(=C/c2ccco2)C1` (stereo not given), the max response, negative = inhibition was 22.8%. For the compound `CCN(CC)CCNC(=O)c1cc2c(=O)oc3ccc(C)cc3c2s1`, the max response, negative = inhibition is -5.21%. On the same count and under the same terms, the value for `Cc1csc2nc(COC(=O)c3ccccc3NC(=O)c3ccccc3Cl)cc(=O)n12` was -1.98%; that for `Cc1ccc(/C=N/NC(=O)CSc2nc3ccccc3o2)cc1` was -9.67%. The same measure, in the same setting: the result for `CC1CCN(c2nc3ccc(C(=O)N4CCN(c5ccccc5)CC4)cc3s2)CC1` reads -2.72%. For the compound `Cc1ccccc1OCc1nnc(SCC(=O)N2c3ccccc3Sc3ccc(Cl)cc32)o1`, the Potency is 12.6 µM (active). `FC(F)(F)c1cc(-c2cccs2)nc(NCc2ccco2)n1`: the max response, negative = inhibition was -1.04%. Regarding `COC(=O)c1c(NC(=O)CN2CCN(S(=O)(=O)c3ccccc3[N+](=O)[O-])CC2)sc2c1CCC(C)C2` (stereo not given), the Potency was 10 µM (active). `COc1ccc(-c2oc3cc(OC)ccc3c2C(=O)c2ccc(C#N)cc2)cc1`: the Potency is 12.6 µM (active).

As to `CC(=O)N1CCCc2cc(S(=O)(=O)N3CCC(C(=O)NC4CCCCC4)CC3)ccc21`, the max response, negative = inhibition is 8.72%.

With `O=C(NC(=S)Nc1ccc2oc(=O)ccc2c1)c1ccc(-c2cccc(Cl)c2Cl)o1`, the Potency is 5.01 µM (active).

For the compound `O=C(COC(=O)CCc1c[nH]c(=O)[nH]1)Nc1ccccc1Cl`, the max response, negative = inhibition was -19.9%. Take `N#CC1=C(SCc2ccc(C#N)cc2)N=C(N)C(c2nc(-c3ccccc3)cs2)C12CCCCC2` (stereo not given): the Potency is 10 µM (active).

As for `O=C(Nc1cc2c3c(c1)C1CCCC1CN3CC1CCCC21)c1ccc([N+](=O)[O-])cc1` (stereo not given), the Potency is 25.1 µM (active).

For `CCOC(=O)c1c(NC(=O)c2cccs2)sc(C)c1C`, the max response, negative = inhibition is 6.07%. Still for that read-out and setting: the value for `CC(=O)Nc1ccc(NC(=O)CCCc2nc(-c3ccc(C(C)(C)C)cc3)no2)cc1` was -10.5%. Same read-out and setting: the value for `CCOC(=O)c1c(NC(=O)/C=C/c2ccco2)sc(C)c1C` was -4.04%; that for `CCOc1ccccc1NC(=O)CCc1ccc(C)o1` was 8.1%. Same read-out and setting: the value for `CCOc1ccc(NC(=O)Cn2c(C)ccc(C#N)c2=O)cc1` was -12.5%; that for `O=C1CCCC2=C1C(c1ccccc1)n1c(s/c(=C/c3cccc(F)c3)c1=O)=N2` (stereo not given) was -0.66%.

For `Cc1ccccc1CNC(=O)CCCn1nc(C)c2sc3ccccc3c2c1=O`, the Potency is 25.1 µM (active). Turning to `O=C(NCc1ccccc1)c1ccc2c(c1)nc1n2CCCCC1`, the max response, negative = inhibition was -10.7%. `COc1ccc(NC(=O)CN2C(=O)COc3ccc(S(=O)(=O)N4CCOCC4)cc32)cc1`: the max response, negative = inhibition is 4.14%. `COc1ccc(NC(=O)CSc2nc3ncccc3[nH]2)c(OC)c1`: the max response, negative = inhibition was -7.09%. Still for that read-out and setting: the result for `CCOc1cccc(NC(=O)c2ccc(F)c(S(=O)(=O)N(CC)c3cccc(C)c3)c2)c1` reads -18%. On to `O=C1c2cccc(OCC(=O)N3N=C(c4cccs4)CC3c3ccc(F)cc3)c2CCN1Cc1ccccc1` (stereo not given), for which the Potency is 12.6 µM (active). With `COC(=O)c1cccc(Cn2nnc3sc4c(c3c2=O)CCC(C(C)(C)C)C4)c1` (stereo not given), the max response, negative = inhibition is 2.87%. The same measure, in the same setting: the value for `COc1cc(Br)cc2cc(S(=O)(=O)c3ccccc3)c(=O)oc12` was -12.9%. Regarding `Cc1ccc(C(=O)CC2(O)C(=O)N(CCc3ccccc3)c3ccc(Br)cc32)cc1` (stereo not given), the max response, negative = inhibition is 7.97%. Still for that read-out and setting: the result for `CC(=O)c1c(C)[nH]c(C(=O)OCC(=O)Nc2sc3c(c2C#N)CCCC3)c1C` reads 11.6%; that for `CCc1ccccc1NC(=O)CSc1nc(C)c(C(=O)Nc2ccccc2)c(-c2ccc(Cl)cc2)c1C#N`, 4.27%; that for `O=C(Cc1c[nH]c2ccccc12)OCCOC(=O)Cc1c[nH]c2ccccc12`, 1.16%. Consider `Cc1[nH]c2ccccc2c1C(=O)COC(=O)C(C)C`, for which the max response, negative = inhibition was 3.26%.

With `Cc1nn(CC(=O)NCCc2ccccc2)c(=O)c2c1sc1ccccc12`, the max response, negative = inhibition was -12%.

Turning to `CCn1c(=N)c(S(=O)(=O)c2ccc(F)cc2)cc2c(=O)n3ccccc3nc21`, the Potency was 20 µM (active).

In the case of `Cc1cccc(-n2ccnc2SCC(=O)Nc2cccc3ccccc23)c1C`, the max response, negative = inhibition was -4.61%. On the same count and under the same terms, the result for `Cc1ccc(C)c(NC(=O)Cn2ccn(-c3ccc(F)cc3)c(=O)c2=O)c1` reads -16.8%; that for `CC(C)(C)n1nnnc1C(c1ccc(Cl)cc1)N1CCSCC1` (stereo not given), -17.6%. The same measure, in the same setting: the result for `O=C(CNC(=O)c1ccco1)OCC(=O)c1ccccc1` reads -5.08%. Still for that read-out and setting: the value for `CCc1ccc(NC(=O)CN2CCSc3ccc(S(=O)(=O)N4CCCC4)cc32)cc1` was -26.3%. Take `Fc1ccc2nc(Nc3nc4c(s3)CCCC4)sc2c1`: the Potency is 31.6 µM (active).

`CC(Sc1oc(-c2ccco2)nc1S(=O)(=O)c1ccc(Br)cc1)c1ccccc1` (stereo not given): the max response, negative = inhibition is -8.99%. For the compound `Cc1cc(C)c(C2C3=C(Nc4c2c(C)nn4-c2ccccn2)c2ccccc2C3=O)c(C)c1` (stereo not given), the Potency was 12.6 µM (active). As for `Cc1ccc2nc(CNC(=O)c3ccccc3)[nH]c2c1`, the max response, negative = inhibition is 6.98%. On the same count and under the same terms, the result for `O=C(Cn1c(=O)nc(-c2ccccc2)c2cc(Cl)ccc21)NCc1ccc(Cl)cc1` reads -1.57%; that for `CCCOC(=O)c1cc2ccccc2oc1=O`, -4.88%. `CCCS(=O)(=O)c1ncc(Cl)c(C(=O)Nc2scc(-c3ccccc3)c2C(=O)OCC)n1`: the max response, negative = inhibition was -26.6%. On the same count and under the same terms, the value for `O=C(NCc1ccccc1Cl)c1cccn1-c1nnc(N2CCCCC2)s1` was -7.04%. Same read-out and setting: the result for `CC(=O)Nc1ccc(S(=O)(=O)N2CCN(c3ccccc3)CC2)cc1` reads 4.93%. On the same count and under the same terms, the value for `CCc1ccc(S(=O)(=O)n2ccnc2)cc1` was 3.23%. As to `CCOC(=O)C1CCN(c2nc3c(S(=O)(=O)c4ccc(CC)cc4)nnn3c3ccc(Cl)cc23)CC1`, the max response, negative = inhibition was -25.4%. As to `COc1ccc(-c2cc(NCc3ccc(F)cc3)n3cnnc3n2)cc1`, the max response, negative = inhibition was 6.65%.

As to `COc1ccc(C(=O)Nc2onc3c2CCCC3)cc1`, the max response, negative = inhibition was -6.11%. Still for that read-out and setting: the result for `COc1cc(NC(=O)Nc2ccc(C)cc2)cc([N+](=O)[O-])c1` reads -24.4%. In the case of `COc1ccc(Cl)cc1NC(=O)CCC(=O)c1ccc(C)cc1`, the max response, negative = inhibition was 4.58%. Still for that read-out and setting: the result for `O=C(Nc1ccc(O)c(-c2nc3ccccc3o2)c1)c1ccc(-c2cccc(Cl)c2)o1` reads 1.11%.

`Cc1ccc(S(=O)(=O)NCCC(=O)Nc2ccc(C)c(Cl)c2)cc1C`: the max response, negative = inhibition was -0.389%.

For the compound `COC(=O)COc1ccc2oc(=O)cc(C)c2c1`, the max response, negative = inhibition was -6.25%. Take `Cc1ccccc1NC(=O)c1ccc(COc2ccc3c(C)cc(=O)oc3c2)cc1`: the Potency was 10 µM (active). For `Cc1ccc2c(c1)N(C(=O)Nc1ccc(Br)cc1F)CCO2`, the max response, negative = inhibition is 5.17%. On the same count and under the same terms, the result for `COc1ccc(C(=O)CSc2nnc(NC(=O)C3CC(=O)N(c4cccc(OC)c4)C3)s2)cc1` (stereo not given) reads -5.43%; that for `Cc1ccccc1CN1CCC(CNC(=O)c2cc3ccc4cccnc4c3[nH]2)CC1`, -9.74%. As for `Cc1cccc(CNC(=O)c2cnc3sc(N4CCCCC4)nn3c2=O)c1`, the max response, negative = inhibition is 13.2%. As for `S=c1nccc(-c2cc(Cl)sc2Cl)[nH]1`, the Potency is 12.6 µM (active). On the same count and under the same terms, the value for `COc1cccc(NC(=O)C(Sc2nc3ccccc3c(=O)n2CC(C)C)c2ccccc2)c1` (stereo not given) was 5.01 µM (active).

For `CC(C)(C)c1ccc(C(=O)NCC(=O)OCN2C(=O)c3ccccc3C2=O)cc1`, the max response, negative = inhibition is 8.73%.

Consider `Cc1ccc(NC(=O)COc2ccc(-n3ccnc3)cc2)cc1Cl`, for which the max response, negative = inhibition was 3.27%.

For `CN(CCCC(=O)Nc1nccs1)S(=O)(=O)c1ccc(Cl)cc1`, the max response, negative = inhibition was -7.25%.

Consider `CCc1nnc(NC(=O)c2cccs2)s1`, for which the max response, negative = inhibition was -8.43%. Still for that read-out and setting: the result for `Cc1nn(C(C)C(=O)Nc2ccc(C(C)C)cc2)c(=O)c2c1sc1ccccc12` (stereo not given) reads -0.208%. As for `Cc1cccc(-n2c(SCC(N)=O)nc3c(c2=O)C2(CCCCC2)Cc2ccccc2-3)c1`, the max response, negative = inhibition was -0.318%. The same measure, in the same setting: the result for `Cc1cccc(C(=O)NCCc2nc3ccccc3n2Cc2ccccc2Cl)c1` reads 15.2%. In the case of `COc1ccc(-c2cccc(NS(=O)(=O)c3cc(C)c(OC)c(C)c3C)c2)nn1`, the max response, negative = inhibition was -5.81%. Take `COC(=O)c1sccc1NC(=O)COc1ccc(Cl)cc1`: the max response, negative = inhibition was -7.31%. With `COc1ccc(NC(=O)Cn2c(=O)n(Cc3ccc(C(=O)NCc4ccccc4Cl)cc3)c(=O)c3ccccc32)cc1`, the Potency was 10 µM (active). In the case of `CS(=O)(=O)c1ccc2nc(NC(=O)C3CCCCC3)sc2c1`, the max response, negative = inhibition is 6.38%. As for `c1ccc2sc(SCCSc3nc4ccccc4s3)nc2c1`, the max response, negative = inhibition is -3.12%. On the same count and under the same terms, the value for `CCCc1cc(-c2nc(-c3ccc(C)cc3)cs2)ccn1` was 13.4%; that for `CC(=O)c1cccc(NC(=O)CSc2nc3c(c(=O)[nH]2)CCC3)c1` was -3.06%. On the same count and under the same terms, the value for `Cc1ccc(NC(=S)NC2CCCC2)cc1` was -5.53%; that for `CCOC(=O)c1ccc(NC2=CC(c3ccc(OCC)cc3)N(c3ccc(C(=O)OCC)cc3)C2=O)cc1` (stereo not given) was -9.29%.

For `Cc1ccc(-c2nn(-c3ccccc3)cc2/C=N/NC(=O)c2ccc3c(c2)OCO3)cc1`, the Potency is 25.1 µM (active). As for `Cc1ccc(C(=O)Nc2cc3c(cc2N2CCCC2)n(C)c(=O)c(=O)n3C)cc1`, the max response, negative = inhibition was -9.28%. Consider `CN(Cc1ccccc1)C(=O)c1cc2c(=O)n(C)c3ccccc3c2s1`, for which the max response, negative = inhibition is 3.44%. Turning to `COc1ccc(NC(=O)CNC(=O)Cn2ccc3ccccc3c2=O)c(OC)c1`, the max response, negative = inhibition is 10.4%. For the compound `COc1ccc(-c2nc3c4ccccc4n(CC(=O)Nc4ccc(C(C)=O)cc4)c(=O)n3n2)cc1`, the max response, negative = inhibition is 12.6%. Same read-out and setting: the value for `COC(=O)C(C)N(C#N)c1nc(C)nc(C)n1` (stereo not given) was 1.82%.

Regarding `COc1ccc(CNC(=O)c2cc3c(=O)[nH]c4ccccc4c3s2)cc1`, the max response, negative = inhibition was -0.0351%. With `Oc1c(C(c2ccc(F)cc2)N2CCN(Cc3ccccc3)CC2)sc2nc(-c3ccco3)nn12` (stereo not given), the max response, negative = inhibition is 1.08%. Regarding `CSc1nc(Nc2ccc(F)cc2)cc(-c2ccccc2)n1`, the max response, negative = inhibition is -2.64%.
